Bioassay records deposited in PubChem BioAssay by several laboratories.
Sampled rows, rich in hits. Any-hit rate of the full collection: about 22%.
CYP2C19 inh: human CYP2C19 inhibition | P33261 | CYP2C19 Supersomes, luciferin-H EGE luminescence, 30 min | inhibition, % at 5 µM | 21% of 96,000 active | AID 778;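 active means CYP2C19 inhibition above a set limit at 5 µM in the primary screen, cut at about 50% in these data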;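 further: plate controls were negative control wells for no effect and 2.5 mM tranylcypromine positive control for full effect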
Target sequence (P33261 whole entry, looked up): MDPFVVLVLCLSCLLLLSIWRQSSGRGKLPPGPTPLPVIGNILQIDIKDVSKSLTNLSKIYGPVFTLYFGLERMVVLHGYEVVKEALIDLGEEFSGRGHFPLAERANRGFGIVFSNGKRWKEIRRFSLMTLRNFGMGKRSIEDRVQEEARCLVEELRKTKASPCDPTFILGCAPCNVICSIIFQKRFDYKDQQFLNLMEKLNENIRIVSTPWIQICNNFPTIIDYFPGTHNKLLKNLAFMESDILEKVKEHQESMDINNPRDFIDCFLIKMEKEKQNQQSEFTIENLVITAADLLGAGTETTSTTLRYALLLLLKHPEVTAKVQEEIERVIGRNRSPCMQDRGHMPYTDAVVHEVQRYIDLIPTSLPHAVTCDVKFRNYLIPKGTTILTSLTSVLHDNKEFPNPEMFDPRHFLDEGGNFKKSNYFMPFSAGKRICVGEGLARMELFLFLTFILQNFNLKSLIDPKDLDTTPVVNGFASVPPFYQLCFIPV
CYP2C9 activ: increases human cytochrome P450 2C9 activity; recombinant CYP2C9, luciferin-H conversion, luminescence; hits give high values; factor 1 = untreated enzyme, 0 = blocked; activation factor at 5 µM; 1.4% of 96,000 active;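 active means activation factor of 2 or more for CYP2C9 at a 5 µM dose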;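 further: 0 = sulfaphenazole-blocked wells and 1 = vehicle-only wells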
CYP2C19 act: cytochrome P450 2C19 (human) activation; recombinant CYP2C19, luciferin-H EGE luminescence; hits give high values; 0 = fully inhibited enzyme, 1 = untreated enzyme; 96,000 tested, under 10 active; P33261; activation factor at 5 µM;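 active means activation factor of at least 2 at 5 µM in the primary screen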;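 further: 0 = wells with 2.5 mM tranylcypromine and 1 = vehicle-only wells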
Measles CPE: protection of cells from measles virus; 1.5% of 140,000 active; protection (pct of control), % at 4 µM; Measles virus-infected cells, CPE protection, absorbance; in the data active means protection mostly above about 24%, no sharp cut-off; inactive means mostly below about 26%
CYP2C9 inhib: human CYP2C9 inhibition | P11712 | CYP2C9 Supersomes, luciferin-H conversion, luminescence | inhibition, % at 5 µM | 20% of 96,000 active | AID 777;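 active means blocking of liver enzyme CYP2C9 beyond about 50% at 5 µM, limit read from the data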
Numbers without * were called inactive; nt = not tested or not shown.

SMILES | CYP2C19 inh | CYP2C9 activ | CYP2C19 act | Measles CPE | CYP2C9 inhib
COc1nc(OC)nc(N2CCC(NC(=O)C(Cc3ccc(C(C)C)cc3)NC(C)=O)CC2)n1 (configuration not stated) | 36 | 0.4 | 0.6 | 30 | 57*
O=C(c1cncc(Br)c1)N1CCc2ccccc2C1 | 86* | 0.6 | 0.1 | 10 | 41
COCCn1c(C)cc(C(=O)CSc2nnc(-c3cccnc3)n2-c2ccccc2F)c1C | 13 | 0.8 | 0.9 | 10 | 21
O=C(NCCN1CCN(c2cccc(Cl)c2)CC1)C1CCCN(S(=O)(=O)c2cnc[nH]2)C1 (configuration not stated) | 0 | 0.7 | 1 | 11 | 27
O=C(Nn1c(C2CCC2)nc2ccccc2c1=O)C1CCC1 | 45 | 0.5 | 0.6 | 1 | 49
Cc1c(Cc2ccccc2)c(=O)oc2cc(OCc3nn[nH]n3)ccc12 | -13 | 0.6 | 1.1 | 6 | 44
COc1ccc(S(=O)(=O)N2CCN(Cc3cccc(Cl)c3)CC2)cc1 | 94* | 0.4 | 0.1 | 5 | 61*
Cc1nc2ccc(S(=O)(=O)NC(C(=O)NCc3cccs3)C(C)C)cc2s1 (configuration not stated) | 12 | 0.9 | 0.9 | 9 | 6
Cc1cc(C)c(NC(=O)C(C)Sc2nc3ccc(N4C(=O)c5ccccc5C4=O)cc3s2)c(C)c1 (configuration not stated) | 15 | 0.9 | 0.8 | 7 | 14
CN1CC2([N+](=O)[O-])CC=C(Oc3ccccc3)C([N+](=O)[O-])(C1)C2 (configuration not stated) | 44 | 0.9 | 0.6 | 30* | 12
O=C(OCc1nc2ccccc2[n+]([O-])c1C(=O)c1ccccc1)c1cccs1 | nt | nt | nt | 6 | nt
CCOC(=O)c1cn(-c2ccccc2)nc1-c1ccncc1 | 91* | 0.2 | 0.1 | 17 | 82*
Cc1ccc(OCc2nnc(SCC(=O)C(C)(C)C)n2Cc2ccco2)cc1 | 20 | 0.3 | 0.8 | 11 | 74*
Cc1ccc2c(c1)nnn2C1CCN(S(=O)(=O)c2cccc(S(=O)(=O)N(C)C)c2)CC1 | 86* | 0.5 | 0.1 | 4 | 46
CC(NC(=O)c1ccccc1)c1nc2ccccc2n1Cc1ccccc1F (configuration not stated) | 48 | 0.4 | 0.5 | 4 | 60*
COC(=O)C1=C(C)NC(C)=C(C(=O)OC)C1c1ccccc1OCc1c(C)no[n+]1[O-] | 71* | 0.1 | 0.3 | 5 | 89*
CCc1ccc(/C=C/C(=O)c2c(C)cc(C)[nH]c2=O)cc1 | 80* | 1.2 | 0.2 | 2 | -23
CCOC(=O)c1cc2sccc2n1CC(=O)Nc1ccc(OC)cc1OC | 99* | 0.3 | 0 | 13 | 68*
CCCCc1nc2sc3c(SCC(=O)NCc4ccco4)ncnc3c2c2c1CCC2 | 58* | 0.2 | 0.4 | 4 | 82*
O=c1n(S(=O)(=O)c2cccc3cccnc23)c2ccccc2n1S(=O)(=O)c1cccc2cccnc12 | 17 | 0.5 | 0.8 | 8 | 48
CCCc1cc2c(cc1NC(=O)c1ccccc1C)OCO2 | 95* | 0.7 | 0 | 23 | 28
CCC1(CC)Nc2ccccc2C(=O)N1c1ccc(NC(C)=O)cc1 | 74* | 1 | 0.3 | 13 | -2
O=C(NN1C(=O)C2C3CCC(O3)C2C1=O)c1ccco1 (configuration not stated) | nt | nt | nt | 5 | nt
Cc1ccc(-c2cn3cccnc3n2)cc1NC(=O)c1c(-c2ccccc2Cl)noc1C | 54* | 0.5 | 0.5 | 1 | 45
COC(=O)N/N=C/c1ccc(-c2cc(Cl)ccc2Cl)o1 | nt | nt | nt | 2 | nt
SMILES | CYP2C19 inh | CYP2C9 activ | CYP2C19 act | Measles CPE | CYP2C9 inhib
Cc1c(C(=O)OC2CCCCC2)sc2nc[nH]c(=O)c12 | 49 | 0.6 | 0.5 | 0 | 40
S=c1[nH]nc(-c2ccccc2Cl)n1CC1CCCO1 (configuration not stated) | 6 | 0.8 | 0.9 | 19 | 17
COc1ccc(/C=N/NC(=O)C(Cc2c[nH]c3ccccc23)NC(=O)OCC(C)C)cc1[N+](=O)[O-] (configuration not stated) | -1 | 0.8 | 1 | 4 | 24
CCOc1ccc2nc(SCc3ccc(C(=O)OC)o3)[nH]c2c1 | 83* | 0.2 | 0.2 | 15 | 80*
COc1cc(-c2cn(S(=O)(=O)c3cccc4nsnc34)nc2N)cc(OC)c1OC | 96* | 0.1 | 0 | 10 | 88*
CCC(C)(C)NC(=O)Cc1ccc(OC)c(OC)c1 | 27 | 0.9 | 0.7 | 15 | 10
Cc1[nH]c2ccc(OCc3ccccc3)cc2c1CCN1C(=O)OC(C)(C)C1(C)O (configuration not stated) | 51* | 0.6 | 0.5 | 5 | 40
CCCC(=O)Nc1ccc(C(=O)NNC(=S)NC(=O)c2cccs2)cc1 | 7 | 0.7 | 0.9 | 8 | 28
Clc1ccc(Cn2c(/C=C/c3ccco3)nc3ccccc32)cc1 | nt | nt | nt | 13 | nt
CCOc1ccccc1CNC(=O)CCN1C(=O)COc2ccccc21 | 75* | 1.9 | 0.3 | 5 | -86
COC(=O)c1c(Cc2ccccc2Cl)c[nH]c1C | nt | nt | nt | 5 | nt
CC1(C)CC(NC(=O)C23CCC(C)(C(=O)C2)C3(C)C)CC(C)(C)N1 (configuration not stated) | -1 | 0.4 | 1 | 9 | 60*
COCCn1nnnc1C(C(C)C)N(Cc1cccnc1)Cc1cc2cc(OC)ccc2[nH]c1=O (configuration not stated) | -15 | 1.3 | 1.2 | 0 | -29
Cc1cc(Cl)ccc1OCC(=O)NCCCN1CCOCC1 | 42 | 1 | 0.6 | 10 | -1
COCCCNC(=O)c1c(N)n(/N=C/c2ccccn2)c2nc3ccccc3nc12 | 47 | 0.5 | 0.5 | 6 | 52*
O=C(O)CCc1nc(-c2ccc(Cl)cc2)no1 | 1 | 0.8 | 1 | 17 | 16
Cc1cccc(C)c1NC(=S)NC(=O)CCc1ccccc1 | 50* | 0.7 | 0.5 | 14 | 32
CCOc1ccc(C(C)=O)cc1N1C(=O)C2C3C=CC(C3)C2C1=O (configuration not stated) | 1 | 1 | 1 | 14 | -5
CCCc1cc(Nc2cccc(OCC)c2)n2ncnc2n1 | 19 | 0.5 | 0.8 | 6 | 48
CCOC(=O)CN1C(=O)C(C)(C)Oc2ccc(C(=O)Nc3ccccc3OC)cc21 | 82* | 0.7 | 0.2 | 12 | 32
S=C(Nc1ccc2nsnc2c1)NC1CCCCC1 | nt | nt | nt | 30* | nt
N#Cc1ccc(NC(=O)c2sc3cc(C(F)(F)F)cnc3c2-c2cccs2)cc1 | -10 | 0.4 | 1.1 | 12 | 62*
O=C(COC(=O)c1cc(-c2ccccc2)nc2ccccc12)Nc1ccc2c(c1)OCO2 | nt | nt | nt | 4 | nt
O=C1C2C3C=CC(C3)C2C(=O)N1Cc1ccccc1 (configuration not stated) | 84* | 0.8 | 0.2 | 3 | 19
Cc1cccc(-c2onc3ccc(C4(C)OCCO4)cc23)c1 | 88* | 0.1 | 0.1 | 2 | 93*
O=C(CSc1nnc(-c2cc3ccccc3cc2O)n1Cc1ccco1)N1CCc2ccccc2C1 | 57* | 0.2 | 0.4 | 4 | 81*
